Screen size: about 220,000 compounds; about 2,400 (1.1%) were called active.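 The calls were made as follows: active = inhibition above the campaign mean plus 3 SD over all tested compounds (cut at about 24% in these data); inactive = the rest.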 Only a selection was taken, and actives are over-represented in it overall.
assay: reduced viability of JAK2V617F-dependent Ba/F3 cells, primary screen, JAK2V617F inhibitor project, cell-based, Ba/F3 EpoR-JAK2V617F, luminescence (AID 1446); conditions: ATP luminescence, at 5.6 µM, active compounds read high;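 also: cytokine-independent growth of Ba/F3 cells driven by EpoR plus mutant JAK2; 0% = DMSO-treated cells and 100% = JAK inhibitor I control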

Structure (SMILES) | inhibition
Cc1noc(C)c1C(=O)OCC(=O)/C=C1\N(C)c2ccccc2C1(C)C | 1.84% (inactive)
COc1cc2c(cc1/C=C1/NC(=O)N(c3ccccc3)C1=O)OCO2 | 0.39% (inactive)
COc1ccc(C(=O)Nc2ccc(F)cc2F)cc1 | -3.55% (inactive)
CCOC(=O)N1CCN(S(=O)(=O)c2ccc(C(=O)Nc3ccc(F)cc3F)cc2)CC1 | 54.4% (active)
CCOC(=O)C(C)n1nc(-c2ccccc2)c2ccccc2c1=O (configuration not stated) | -1.31% (inactive)
N#C/C=C\Oc1ccc(Cl)cc1N | 28% (active)
CCn1c(CSCc2c(Cl)cccc2Cl)n[nH]c1=S | -2.13% (inactive)
COC(=O)Cc1ccc(N(Cc2ccccc2F)S(=O)(=O)c2ccc(Br)cc2)cc1 | -1.26% (inactive)
CCn1c2ccccc2c2cc(CC(N)=O)ccc21 | 2.78% (inactive)
Fc1ccc2[nH]c3c(N4CCN(Cc5ccc6c(c5)OCO6)CC4)ncnc3c2c1 | 37.1% (active)
CC(=O)c1ccc(NC(=O)CSC(=S)N2CCCC2)cc1 | -0.78% (inactive)
CC(C)CC(COCc1ccc(Cl)cc1)N1CCN(C(=O)c2ccc(C(F)(F)F)cc2)CCC1=O (configuration not stated) | -1.84% (inactive)
Cc1c(/C=N\NC(=O)c2cc3ccccc3o2)c2ccccc2n1C | 34.8% (active)
CCCN(CCC)S(=O)(=O)c1ccc(C(=O)NNC(=O)c2cc(OC)c(OC)c(OC)c2)cc1 | -3.01% (inactive)
CON(C)S(=O)(=O)c1ccc2c(c1)NC(=O)C1CCCN21 (configuration not stated) | 1.23% (inactive)
O=c1oc2ccccc2cc1-c1cn(-c2ccccc2)c(=S)[nH]1 | 35.7% (active)
Cc1ccc(S(=O)(=O)N(C)C2(C)CCS(=O)(=O)C2)cc1 (configuration not stated) | -0.37% (inactive)
Cc1ccc(S(=O)(=O)C2(S(=O)(=O)c3ccc(C)cc3)CCCC2)cc1 | 30.1% (active)
CN(NC(=O)c1ccccc1)c1nc2ccccc2nc1C(F)(F)F | -2.71% (inactive)
COc1ccc(F)cc1C(=O)C1CCCN(C(=O)CCc2ccccn2)C1 (configuration not stated) | 0.16% (inactive)
O=C(CC(c1ccccc1)c1cc(Cl)ccc1O)NCCN1CCOCC1 (configuration not stated) | -3.6% (inactive)
COc1ccccc1/C=N\Nc1cc(C)nc(-n2nc(C)cc2C)n1 | -2.19% (inactive)
Cc1cc2ccccn2c1C(=O)c1cccc(S(=O)(=O)N2CCOCC2)c1 | -0.04% (inactive)
COc1ccc(C2CC(=O)Nc3cc(C)c(C)cc32)c(OC)c1OC (configuration not stated) | 0.14% (inactive)
COC(=O)c1ccc(Cc2ccccc2)o1 | -0.12% (inactive)

Structure (SMILES) | inhibition
c1ccc(-c2ccc3c(c2)NC(C2Nc4cc(-c5ccccc5)ccc4O2)O3)cc1 (configuration not stated) | -3.19% (inactive)
Cc1ccc(-c2cc(C(F)(F)F)n3ncc(C(=O)N4CCCCC4c4cccnc4)c3n2)cc1 (configuration not stated) | -1.34% (inactive)
CCOC(=O)C(=Cc1ccccc1OC)C(=O)OCC | -2.52% (inactive)
CC1(C)OC(=O)C(=CSc2ccc(C(C)(C)C)cc2)C(=O)O1 | -1.81% (inactive)
CC(=O)N1CCN(S(=O)(=O)c2ccc(C)c([N+](=O)[O-])c2)C1C(C)C (configuration not stated) | -3.14% (inactive)
Cc1nc(/N=C(\N)NC(=O)NC2CCCCC2)nc2ccccc12 | 2.92% (inactive)
Cc1oc2c(c1C(=O)N1CCOCC1)C(=O)c1ccccc1C2=O | 3.99% (inactive)
COc1ccc(C(=O)C[n+]2ccc(C)cc2)cc1 | -3% (inactive)
Cc1nc(CNS(=O)(=O)c2cc([N+](=O)[O-])ccc2C)cs1 | 0.63% (inactive)
CC(=O)c1sc(NC(=O)c2cccc3ccccc23)nc1C | -0.63% (inactive)
COc1ccccc1NC1=NC2(CCCC2)N=C(N)N1 | 1.28% (inactive)
Cc1nc(N2CCC(C)CC2)c2c(C)c(C(=O)Nc3cc(F)ccc3C)sc2n1 | 2.17% (inactive)
CN(NC(=O)c1ccccc1F)c1nc(C(F)(F)F)nc2ccccc12 | 73.2% (active)
CC(C)(C)NC(=O)COC(=O)c1cc(Br)ccc1Cl | -5.58% (inactive)
CCN1/C(=C/c2ccc3ccc(C)cc3[n+]2CC)Sc2ccccc21 | 100% (active)
O=[N+]([O-])c1cccc(Nc2c3ccccc3nc3ccccc23)c1 | -2.83% (inactive)
CCOC(=O)c1ccc(N=C2SC(C(=O)NC)CC(=O)N2CCc2ccccc2)cc1 (configuration not stated) | 1.63% (inactive)
CSCC(NS(=O)(=O)c1ccc(C)cc1)C(=O)O (configuration not stated) | -0.95% (inactive)
COc1cc(OC)c(C(=O)NC2CC(C)(C)NC(C)(C)C2)cc1OC | -0.48% (inactive)
Cc1ccc(S(=O)(=O)N(C)C)cc1NC(=O)c1ccccc1Br | 2.86% (inactive)
COc1cccc(NC(=O)CC2C(=O)NCCN2C(=S)Nc2ccc(F)cc2)c1 (configuration not stated) | 3.64% (inactive)
C=CCOC(=O)C1=C(C)NC(SCC(=O)OCC)=C(C#N)C1c1ccc(C)cc1 (configuration not stated) | -0.33% (inactive)
CCOC(=O)c1cc(-c2nnc(-c3cc(OC)c(OC)c(OC)c3)o2)c(C)nc1C | 0.18% (inactive)
C/[N+]([O-])=C\c1ccc([N+](=O)[O-])o1 | -0.25% (inactive)
COc1ccc(S(=O)(=O)NC(C)C)cc1C(=O)NC1CCCCC1 | -1.5% (inactive)

Structure (SMILES) | inhibition
Cc1nc2c(ncn2-c2ccccc2)c(=O)n1NC(=O)CN1CCCC1 | -1.07% (inactive)
CN(C)CCNC(=O)/C(=C/c1cccc([N+](=O)[O-])c1)NC(=O)c1ccccc1 | 3.86% (inactive)
CCc1nnc(NC(=O)CSc2nnnn2-c2cccc(C(C)=O)c2)s1 | -3.92% (inactive)
Cc1ccc(C2=NN(C)c3nc4ccccc4n3C2)cc1 | 56.8% (active)
CC(C)(CCl)C(=O)Nc1ccc(Sc2ccc(F)cc2)cc1 | -2.48% (inactive)
COc1ccc(F)cc1S(=O)(=O)Nc1ccc2c(c1)OCO2 | 0.08% (inactive)
O=C1CCCN1CCCNc1ncnc2c1[nH]c1ccccc12 | -3.47% (inactive)
COc1cccc(OC)c1C(=O)Nc1ccc(N2CCCCC2)cc1 | -0.78% (inactive)
Cc1cccc(NC(=S)NC(=O)c2ccc(Br)o2)c1 | 1.21% (inactive)
CC(C)OCCCNc1ncnc2c1[nH]c1ccc(F)cc12 | 64.7% (active)
c1ccc(Cc2cc[n+](Cc3ccccc3)cc2)cc1 | 52.6% (active)
Nc1ncc(-c2cc3ccccc3oc2=O)s1 | 6.85% (inactive)
CC1(C)CC(=O)C=C(N2CCCC2)C1 | -0.55% (inactive)
Cn1c(-c2ccccc2)c[n+]2c1CCCCC2 | -3.91% (inactive)
CCn1c(/C=C/c2ccc([N+](=O)[O-])o2)nc2ccccc2c1=O | 40.5% (active)
O=C(Nc1ccc2c(c1)OCCO2)c1cnccn1 | 0.76% (inactive)
COc1ccc(CN(C)C(C)C(=O)NC2CCCc3ccccc32)cc1 (configuration not stated) | 3.02% (inactive)
CCc1ccc(NC(=O)N2CCN(c3ccccc3)CC2)cc1 | 0.49% (inactive)
C#CCOCCOCCOCCNc1nc(N2CCN(C(=O)[C@H](C(C)C)n3cc(CCO)nn3)CC2)nc(N2CCN(C(=O)[C@H]([C@@H](C)CC)n3cc(CCCN=C(N)N)nn3)CC2)n1 | 1.82% (inactive)
CNCC(O)CN1CCN(c2ccccc2OC)CC1 (configuration not stated) | -2.42% (inactive)
O=C(CN1CCN(S(=O)(=O)c2ccc(Br)cc2)CC1)Nc1ccccc1C(=O)c1ccccc1 | -3.02% (inactive)
CC(C)C(=O)Nc1oc(-c2ccccc2)cc1C#N | 0.17% (inactive)
COc1ccc(N=Nc2ccc(O)c(P(=O)(c3ccccc3)c3ccccc3)c2)cc1 | -0.59% (inactive)
CCOP(=O)(OCC)C(Nc1cccc(C)c1)c1ccc(F)cc1 (configuration not stated) | -3.26% (inactive)
COc1cc2c(cc1OC)CN(C(=O)c1cc(=O)c3ccccc3o1)CC2 | 15.9% (inactive)

Structure (SMILES) | inhibition
Cc1ccc(C2CC(=O)NC(SCC(=O)OCc3ccccc3)=C2C#N)o1 (configuration not stated) | 1.77% (inactive)
CCCc1nc2ccccc2c(=O)n1/N=C/c1ccc(O)c(O)c1 | 26.5% (active)
COc1ccc(C(=O)Nc2ccc(N3CCC(C)CC3)cc2)cc1Br | 1.71% (inactive)
O=C(COC(=O)c1ccc(O)cc1)Nc1nccs1 | 0.51% (inactive)
COc1ccc(Cc2cc(-c3ccc(F)cc3)n[nH]c2=O)cc1 | 1.71% (inactive)
COc1cc(C=O)ccc1Oc1nnnn1-c1ccccc1 | 1.87% (inactive)
Cc1ccc2c(c1)C1CN(C)CCC1N2S(=O)(=O)c1ccc(Oc2ccc([N+](=O)[O-])cc2)cc1 (configuration not stated) | -5.1% (inactive)
CCCCCCCCn1c2c(c(=N)c3c1CCC3)CCCC2 | 101% (active)
COc1ccc(NC(=O)/C(Cl)=C(/Cl)S(=O)Cc2ccc(C)cc2)cn1 (configuration not stated) | 100% (active)
CCN(CC)S(=O)(=O)c1ccc(N(C)Cc2cccc(OC)c2OC)nc1 | 1.34% (inactive)
CC(NC(=O)C(=O)Nc1nccs1)c1ccccc1 (configuration not stated) | -0.5% (inactive)
CCN(C(=O)COC(=O)c1cc(NS(=O)(=O)c2ccc(Cl)c([N+](=O)[O-])c2)ccc1O)C1CCCCC1 | -2.87% (inactive)
Cc1cccc(NC(=O)c2ccc([N+](=O)[O-])o2)c1 | 38.7% (active)
CCN(CC)C(=O)CN(c1cccc([N+](=O)[O-])c1)S(=O)(=O)c1ccccc1 | 0.82% (inactive)
COC(=O)Cn1c(O)c(N=NC(=O)OC)c2ccccc21 | -2.09% (inactive)
CSc1nc(N(C)NC(=O)c2cccc(C)c2)c2ccccc2n1 | 93.6% (active)
CSC(=S)N/N=C/c1c[nH]c2ccccc12 | -3.06% (inactive)
CC1=C/C(=N\OS(=O)(=O)c2ccccc2)C=CC1=O | 40.6% (active)
Cc1ncc([N+](=O)[O-])n1CCOC(=O)c1ccc(Br)cc1 | -1.79% (inactive)
Cc1nc(C(=O)N2CCCC(C(=O)c3ccc(Cl)cc3)C2)cs1 (configuration not stated) | -2.53% (inactive)
CCc1cc(C(=O)c2ccc(OC)cc2)c(NC(=O)CN2CCN(C)CC2)s1 | -1.89% (inactive)
Cc1ccc(NC(=O)CN(C)CC(=O)Nc2cccc(F)c2)cc1[N+](=O)[O-] | 32.7% (active)

From PubChem BioAssay AID1446 (The Scripps Research Institute Molecular Screening Center, 2008)
